# Bioassay records deposited in PubChem by several laboratories.
# TIM10 inh – TIM10 yeast growth inhibition. S. cerevisiae TIM10 strain growth, BacTiter-Glo luminescence, 24 h. actives 1.4% (n = 330,000). inhibition, % at 10 µM;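 active = inhibition of 40% or more at the single tested concentration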;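 note: wild-type TIM10 isogenic control strain grown at permissive 25 °C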
# SUMO Mot1 rescue – SUMOylation pathway inhibition by Mot1-301 growth rescue; actives 1% (n = 320,000); AID 2716; growth rescue, % at 18.8 µM; S. cerevisiae Mot1-301 growth rescue, ATP luminescence, 38.5C; percent above DMSO median, 100 means doubled;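 active = every valid replicate shows activation above 250% relative to neutral control wells; inactive = the rest, any valid replicate at or below 250%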;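 note: OY570 slx delta 5 strain wells were the positive control but not used for scaling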
# tim23-1 inh – growth inhibitors of tim23-1 mutant yeast | actives 1.3% (n = 330,000) | inhibition, % at 20 µM | S. cerevisiae tim23-1 growth, BacTiter-Glo luminescence, 24 h;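 active = growth inhibition of the mutant yeast at or above 50%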;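 note: temperature-sensitive mutant grown at 25 °C; plate controls were DMSO-treated mutant yeast for no effect and medium wells lacking yeast for full effect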
# tim10-1 inh – tim10-1 yeast growth inhibition | S. cerevisiae tim10-1 ts strain growth, BacTiter-Glo, 24 h | inhibition, % at 20 µM | actives 2.2% (n = 330,000);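 active = inhibition of at least 40%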;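 note: mutant grown at 25 °C; 0% = DMSO wells with yeast and 100% = wells holding no yeast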
# PfHsp90 set2 – inhibits growth of yeast expressing Plasmodium falciparum Hsp90; S. cerevisiae expressing PfHsp90, BacTiter-Glo ATP, 48 h; yeast lacking PDR1 and PDR3 efflux regulators; inhibition, % at 9.4 µM; actives 0.32% (n = 310,000);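 active = every replicate shows inhibition above about 80%, whatever the replicate mean, limit read from the data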;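 note: 0% = DMSO neutral controls and 100% = 20 µM radicicol positive controls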
# tim10-1 confirm – confirmation of tim10-1 mutant yeast growth inhibitors | actives 56% (n = 7,400) | S. cerevisiae tim10-1 ts strain growth, BacTiter-Glo, 24 h | inhibition, % at 20 µM | AID 463213 | shares compounds with tim10-1 inh;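 active = inhibition of yeast growth at or above a set limit in either of two repeat tests at 20 µM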;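 note: tim10-1 mutant grown at permissive 25 °C to find synthetic lethal compounds; 0% = DMSO yeast wells and 100% = medium wells without yeast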
# TIM10 conf – TIM10 yeast growth inhibition, confirmed; actives 63% (n = 4,600); inhibition, % at 10 µM; AID 463215; S. cerevisiae tim10 strain growth, BacTiter-Glo luminescence, 24 h; shares compounds with TIM10 inh;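 active = inhibition of yeast growth at or above a set limit in either of two replicates at 10 µM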;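 note: this counterscreen used the strain with wild-type TIM10; 0% = yeast with DMSO and 100% = medium wells lacking yeast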
# tim23-1 confirm – tim23-1 yeast growth inhibition, confirmed | inhibition, % at 20 µM | shares compounds with tim23-1 inh | AID 463218 | actives 83% (n = 4,400) | S. cerevisiae tim23-1 growth, BacTiter-Glo luminescence, 24 h;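 active = inhibition above about 39% in either of two replicate wells at 20 µM, limit read from the data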;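 note: temperature-sensitive tim23-1 mutant grown at 25 °C; 0% = DMSO wells with yeast and 100% = medium wells without yeast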
# Numbers without * were called inactive; . = no result shown. A selection: hits, their analogues and other compounds. The true share with any hit is near 4.4%.
SMILES,TIM10 inh,SUMO Mot1 rescue,tim23-1 inh,tim10-1 inh,PfHsp90 set2,tim10-1 confirm,TIM10 conf,tim23-1 confirm
O=C(Nc1ccccc1Cl)N1CCCN(c2nc(-c3ccccc3)ns2)CC1,46*,11,55*,43*,-5,28,33*,45*
CC(C)c1ccc(/C=c2\sc3nc(-c4ccncc4)nn3c2=O)cc1,44*,18,47,49*,16,30*,4,.
Cn1nc(C#N)c(=O)[nH]c1=O,.,.,.,.,12,.,.,.
COc1ccc(C(=O)NNC(=O)c2ccccn2)cc1,33,-18,51*,52*,42,40*,.,42*
O=C(OCc1nc2ccccc2[nH]1)C12CC3CC(CC(C3)C1)C2,40,21,58*,58*,.,51*,24,43*
Cc1ccc(-c2cc(-c3cccc(F)c3)n[nH]2)c(O)c1,48*,27,59*,58*,6,51*,-5,21
COc1ccc(CNC(=O)CN(C(=O)c2csnn2)c2cccc3ccccc23)cc1,-7,25,23,10,-16,.,.,.
CCc1c(C)nc(Nc2nc(C)c3cc(OC)ccc3n2)[nH]c1=O,46*,.,53*,42*,-11,31*,-9,52*
N/C(CC(=O)Nc1ccc(F)c(Cl)c1)=N\OC(=O)c1cccs1,81*,256,73*,54*,-24,37*,86*,83*
CC(C)C(=O)Nc1cccc(C(=O)Nc2ccc(S(=O)(=O)Nc3nccs3)cc2)c1,3,-5,1,1,15,.,.,.
Cc1ccc(-c2cc(C(=O)N(C)CC(=O)Nc3ccccc3Br)c3ccccc3n2)o1,20,-5,22,19,.,.,.,.
Cc1csc(=O)n1CCC(=O)OC(C)C(=O)NCc1ccccc1 (centres undefined),-11,.,11,1,-26,.,.,.
CN1CCN(C(c2ccc(C(F)(F)F)cc2)c2cc(Cl)c3cccnc3c2O)CC1 (centres undefined),53*,-11,66*,43*,.,36*,26,70*
Cc1c(Cl)cccc1NC(=S)N=Nc1c(O)n(CN2CCOCC2)c2ccccc12,53*,365*,40,59*,107*,49*,30*,.
CN(C)CCN(C(=O)c1ccc2ccccc2c1)c1nc2cc3c(cc2s1)OCCO3,12,-14,13,16,5,.,.,.
C[C@H](NC(=O)c1nc[nH]c1C(=O)N1CCNCC1)C(=O)OC(C)(C)C,-3,-16,-12,-18,5,.,.,.
COc1cccc(CN2c3ccc(Br)cc3C(=O)CS2(=O)=O)c1,32,8,57*,40*,-25,38*,.,60*
O=c1c(Cl)c(Cl)cnn1Cc1nnc(-c2ccccc2Br)o1,44*,.,78*,63*,-1,67*,50*,77*
CC(C)N=c1cc2n(-c3ccc(Cl)cc3)c3ccccc3nc-2cc1Nc1ccc(Cl)cc1,24,-30,58*,41*,11,2,.,57*
COc1ccc(C#Cc2c(-c3ccsc3)oc3ccc(N4CCOCC4)cc23)cc1,4,-3,1,9,-3,.,.,.
CCOc1ccc(Nc2nc(Cc3nnc(SCC(N)=O)o3)cs2)cc1,12,6,15,15,4,.,.,.
O=C(Nc1ccc(Cl)cn1)C1CCCN(c2ncnc3c2nc2n3CCCCC2)C1 (centres undefined),3,27,35,-3,17,.,.,.
Nc1nc(N)c2cc(Sc3ccc4ccccc4c3)ccc2n1,17,-42,59*,89*,.,84*,.,68*
CCN1C(=NCC(C)C)N[C@@H](c2cccc(F)c2)C(C(=O)OC)=C1C,-7,-17,8,1,-6,.,.,.
Cn1c(N)c(N2CCCCC2)c(=O)n(CC(=O)Nc2cccc(C#N)c2)c1=O,-10,-17,-5,-6,.,.,.,.
CCOC(=O)C1CCN(C(=O)COc2ccc(S(=O)(=O)N3CCOCC3)cc2)CC1,9,14,9,6,5,.,.,.
